Out of some 5,500 compounds screened, about 2,000 (36%) were called active. Inconclusive results (about 18%) are left out. This is one part of the list. Values without a mark were called inactive. Cut-off read from the data, not from the text of the source: active = normalized growth mostly below about 0.91 (no sharp cut-off); inconclusive = no clear call, values can overlap the other calls; inactive = mostly above about 0.92.
Assay: chemical genetic growth profiling, strain panel (AID 1159580);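 note: tested at 20 µM; growth read once vehicle control cultures reached saturation at 30 °C; 1 = growth at the plate median or of vehicle wells; lower values mean less growth of the strain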
Settings: growth OD
[1] = S. cerevisiae deletion strains, locus YDL101C, strain DUN1, hits give low values
[2] = S. cerevisiae deletion strains, locus YHR030C, strain SLT2, hits give low values
[3] = S. cerevisiae deletion strains, locus YJR075W, strain HOC1, hits give low values
[4] = S. cerevisiae deletion strains, locus YMR263W, strain SAP30, hits give low values
[5] = S. cerevisiae deletion strains, locus YMR307W, strain GAS1, hits give low values
[6] = S. cerevisiae deletion strains, locus YNL153C, strain GIM3, hits give low values
[7] = S. cerevisiae deletion strains, locus YPL241C, strain CIN2, hits give low values
[8] = S. cerevisiae deletion strains, locus YAL013W, strain DEP1, hits give low values
[9] = S. cerevisiae deletion strains, locus YBR229C, strain ROT2, hits give low values
[10] = S. cerevisiae deletion strains, locus YDR150W, strain NUM1, hits give low values
[11] = S. cerevisiae deletion strains, locus YEL061C, strain CIN8, hits give low values
[12] = S. cerevisiae deletion strains, locus YGR078C, strain PAC10, hits give low values
[13] = S. cerevisiae deletion strains, locus YHR087W, strain rtc3, hits give low values
[14] = S. cerevisiae deletion strains, locus YJR043C, strain POL32, hits give low values
[15] = S. cerevisiae deletion strains, locus YLR039C, strain RIC1, hits give low values
[16] = S. cerevisiae deletion strains, locus YLR058C, strain SHM2 (second series), hits give low values
[17] = S. cerevisiae deletion strains, locus YLR085C, strain ARP6, hits give low values
[18] = S. cerevisiae deletion strains, locus YLR262C, strain YPT6, hits give low values
[19] = S. cerevisiae deletion strains, locus YML094W, strain GIM5, hits give low values
[20] = S. cerevisiae deletion strains, locus YMR219W, strain ESC1, hits give low values
[21] = S. cerevisiae deletion strains, locus YNL298W, strain CLA4 (second series), hits give low values
[22] = S. cerevisiae deletion strains, locus YNL322C, strain KRE1, hits give low values
[23] = S. cerevisiae deletion strains, locus YNR030W, strain Alg12, hits give low values
[24] = S. cerevisiae deletion strains, locus YPL055C, strain LGE1, hits give low values
[25] = S. cerevisiae deletion strains, locus YPR135W, strain CTF4, hits give low values
[26] = S. cerevisiae strains, strain wild type, hits give low values

For `Cn1c(CSCCOc2ccccc2)nnc1SCc1ccc(Cl)cc1Cl`, the normalized growth (S. cerevisiae deletion strains, locus YAR019C, strain CDC15, hits give low values) was 0.985, the normalized growth (S. cerevisiae deletion strains, locus YBL105C, strain PKC1, hits give low values) was 0.982 and the normalized growth (S. cerevisiae deletion strains, locus YBR135W, strain CKS1, hits give low values) was 0.98. The normalized growth (S. cerevisiae deletion strains, locus YBR136W, strain MEC1, hits give low values) was 0.98, the normalized growth (S. cerevisiae deletion strains, locus YBR160W, strain CDC28, hits give low values) was 0.98 and the normalized growth (S. cerevisiae deletion strains, locus YDL017W, strain CDC7, hits give low values) was 0.986. It also gave a normalized growth (S. cerevisiae deletion strains, locus YDL028C, strain MPS1, hits give low values) of 0.992, a normalized growth [1] of 0.995 and a normalized growth (S. cerevisiae deletion strains, locus YDL108W, strain KIN28, hits give low values) of 0.986. For the same compound, the normalized growth (S. cerevisiae deletion strains, locus YDL132W, strain cdc53, hits give low values) was 0.968, the normalized growth (S. cerevisiae deletion strains, locus YDL214C, strain PRR2, hits give low values) was 0.984 and the normalized growth (S. cerevisiae deletion strains, locus YDR052C, strain DBF4, hits give low values) was 0.982. It also gave a normalized growth (S. cerevisiae deletion strains, locus YDR054C, strain cdc34, hits give low values) of 0.985, a normalized growth (S. cerevisiae deletion strains, locus YDR226W, strain ADK1, hits give low values) of 0.971 and a normalized growth (S. cerevisiae deletion strains, locus YDR477W, strain SNF1, hits give low values) of 1.02. It also gave a normalized growth (S. cerevisiae deletion strains, locus YER123W, strain YCK3, hits give low values) of 0.98, a normalized growth (S. cerevisiae deletion strains, locus YER133W, strain GLC7, hits give low values) of 1 and a normalized growth (S. cerevisiae deletion strains, locus YFL009W, strain cdc4, hits give low values) of 0.983. The normalized growth (S. cerevisiae deletion strains, locus YFL029C, strain CAK1, hits give low values) was 0.99, the normalized growth (S. cerevisiae deletion strains, locus YFR003C, strain YPI1, hits give low values) was 0.987 and the normalized growth (S. cerevisiae deletion strains, locus YFR019W, strain FAB1, hits give low values) was 0.946. For the same compound, the normalized growth (S. cerevisiae deletion strains, locus YFR028C, strain CDC14, hits give low values) was 0.989, the normalized growth (S. cerevisiae deletion strains, locus YGR040W, strain KSS1, hits give low values) was 1.01 and the normalized growth (S. cerevisiae deletion strains, locus YGR052W, strain FMP48, hits give low values) was 1.12. The normalized growth (S. cerevisiae deletion strains, locus YGR092W, strain DBF2, hits give low values) was 0.984, the normalized growth [2] was 0.829 (active) and the normalized growth (S. cerevisiae deletion strains, locus YHR079C, strain IRE1, hits give low values) was 0.97. The normalized growth (S. cerevisiae deletion strains, locus YHR082C, strain KSP1, hits give low values) was 1.02, the normalized growth (S. cerevisiae deletion strains, locus YHR205W, strain SCH9, hits give low values) was 0.969 and the normalized growth (S. cerevisiae deletion strains, locus YIL147C, strain SLN1, hits give low values) was 0.985. For the same compound, the normalized growth (S. cerevisiae deletion strains, locus YJL095W, strain BCK1, hits give low values) was 0.911, the normalized growth (S. cerevisiae deletion strains, locus YJL128C, strain PBS2, hits give low values) was 0.905 and the normalized growth (S. cerevisiae deletion strains, locus YJL157C, strain FAR1, hits give low values) was 1.01. It also gave a normalized growth (S. cerevisiae deletion strains, locus YJR016C, strain ILV3, hits give low values) of 0.982, a normalized growth (S. cerevisiae deletion strains, locus YJR066W, strain TOR1 (second series), hits give low values) of 0.977 and a normalized growth (S. cerevisiae deletion strains, locus YJR066W, strain TOR1, hits give low values) of 0.995. For the same compound, the normalized growth (S. cerevisiae deletion strains, locus YKL048C, strain ELM1, hits give low values) was 0.963, the normalized growth (S. cerevisiae deletion strains, locus YKL067W, strain YNK1, hits give low values) was 0.994 and the normalized growth (S. cerevisiae deletion strains, locus YKL101W, strain HSL1, hits give low values) was 0.981. The normalized growth (S. cerevisiae deletion strains, locus YKL193C, strain SDS22, hits give low values) was 0.998, the normalized growth (S. cerevisiae deletion strains, locus YKL203C, strain TOR2, hits give low values) was 1.07 and the normalized growth (S. cerevisiae deletion strains, locus YLR113W, strain HOG1, hits give low values) was 1. For the same compound, the normalized growth (S. cerevisiae deletion strains, locus YLR133W, strain CKI1, hits give low values) was 0.982, the normalized growth (S. cerevisiae deletion strains, locus YLR403W, strain SFP1, hits give low values) was 1.01 and the normalized growth (S. cerevisiae deletion strains, locus YML070W, strain DAK1, hits give low values) was 1. The normalized growth (S. cerevisiae deletion strains, locus YMR001C, strain CDC5, hits give low values) was 0.988, the normalized growth (S. cerevisiae deletion strains, locus YMR205C, strain PFK2 (second series), hits give low values) was 0.994 and the normalized growth (S. cerevisiae deletion strains, locus YMR277W, strain FCP1, hits give low values) was 0.989. It also gave a normalized growth (S. cerevisiae deletion strains, locus YNL006W, strain LST8, hits give low values) of 0.99, a normalized growth (S. cerevisiae deletion strains, locus YNL020C, strain ARK1, hits give low values) of 0.974 and a normalized growth (S. cerevisiae deletion strains, locus YNL161W, strain CBK1, hits give low values) of 0.98. For the same compound, the normalized growth (S. cerevisiae deletion strains, locus YNL183C, strain NPR1, hits give low values) was 0.996, the normalized growth (S. cerevisiae deletion strains, locus YNL207W, strain RIO2, hits give low values) was 1 and the normalized growth (S. cerevisiae deletion strains, locus YNL222W, strain SSU72, hits give low values) was 0.984. For the same compound, the normalized growth (S. cerevisiae deletion strains, locus YNL307C, strain MCK1 (second series), hits give low values) was 0.96, the normalized growth (S. cerevisiae deletion strains, locus YOL078W, strain AVO1, hits give low values) was 0.994 and the normalized growth (S. cerevisiae deletion strains, locus YOL136C, strain PFK27, hits give low values) was 0.988. The normalized growth (S. cerevisiae deletion strains, locus YOR061W, strain CKA2, hits give low values) was 1, the normalized growth (S. cerevisiae deletion strains, locus YOR119C, strain RIO1, hits give low values) was 1.14 and the normalized growth (S. cerevisiae deletion strains, locus YOR231W, strain MKK1, hits give low values) was 0.992. For the same compound, the normalized growth (S. cerevisiae deletion strains, locus YOR329C, strain SCD5, hits give low values) was 0.986, the normalized growth (S. cerevisiae deletion strains, locus YPL031C, strain PHO85, hits give low values) was 1.03 and the normalized growth (S. cerevisiae deletion strains, locus YPL153C, strain RAD53, hits give low values) was 1.03. For the same compound, the normalized growth (S. cerevisiae deletion strains, locus YPL204W, strain HRR25, hits give low values) was 1.04, the normalized growth (S. cerevisiae deletion strains, locus YPL209C, strain IPL1, hits give low values) was 0.99 and the normalized growth (S. cerevisiae deletion strains, locus YPL256C, strain CLN2, hits give low values) was 0.979. The normalized growth (S. cerevisiae deletion strains, locus YPR025C, strain CCL1, hits give low values) was 0.986, the normalized growth (S. cerevisiae deletion strains, locus YPR106W, strain ISR1, hits give low values) was 0.982 and the normalized growth (S. cerevisiae deletion strains, locus YPR111W, strain DBF20, hits give low values) was 0.969. The normalized growth (S. cerevisiae deletion strains, strain NNK1, hits give low values) was 0.983 and the normalized growth (S. cerevisiae deletion strains, strain TSCII, hits give low values) was 0.988.

`O=S(=O)(O)C1CCNCC1` gave a normalized growth (S. cerevisiae deletion strains, locus YAL040C, strain CLN3, hits give low values) of 0.981, a normalized growth (S. cerevisiae deletion strains, locus YCL061C, strain MRC1 (second series), hits give low values) of 1 and a normalized growth (S. cerevisiae deletion strains, locus YDR363W, strain ESC2, hits give low values) of 0.943. For the same compound, the normalized growth (S. cerevisiae deletion strains, locus YER002W, strain NOP16, hits give low values) was 1, the normalized growth [3] was 1.01 and the normalized growth [4] was 0.997. The normalized growth [5] was 0.991, the normalized growth [6] was 1.02 and the normalized growth (S. cerevisiae deletion strains, locus YNL175C, strain NOP13, hits give low values) was 0.995. For the same compound, the normalized growth (S. cerevisiae deletion strains, locus YNL197C, strain WHI3, hits give low values) was 0.995, the normalized growth (S. cerevisiae deletion strains, locus YNL224C, strain SQS1, hits give low values) was 0.995 and the normalized growth (S. cerevisiae deletion strains, locus YOR083W, strain WHI5 (second series), hits give low values) was 0.993. For the same compound, the normalized growth [7] was 1.

`CN(/N=C\c1ccccc1)c1ncc(C(F)(F)F)cc1Cl` gave a normalized growth [8] of 0.975, a normalized growth [9] of 0.949 and a normalized growth (S. cerevisiae deletion strains, locus YCL061C, strain MRC1, hits give low values) of 0.989. The normalized growth [1] was 0.96, the normalized growth (S. cerevisiae deletion strains, locus YDL134C, strain PPH21, hits give low values) was 0.988 and the normalized growth [10] was 0.897. For the same compound, the normalized growth [11] was 0.938, the normalized growth [12] was 0.934 and the normalized growth [2] was 0.392 (active). For the same compound, the normalized growth [13] was 0.905 (active), the normalized growth [14] was 0.99 and the normalized growth [3] was 0.921. The normalized growth [15] was 0.89, the normalized growth [16] was 0.953 and the normalized growth [17] was 0.775 (active). It also gave a normalized growth [18] of 0.88, a normalized growth [19] of 0.929 and a normalized growth [20] of 0.978. For the same compound, the normalized growth [4] was 0.99, the normalized growth [6] was 0.984 and the normalized growth [21] was 0.949. For the same compound, the normalized growth [22] was 0.974, the normalized growth [23] was 0.89 and the normalized growth [24] was 0.901. It also gave a normalized growth [7] of 1.02, a normalized growth [25] of 0.907 and a normalized growth [26] of 0.98.

For `CN1CCN(C=Nc2ncc(C(F)(F)F)cc2Cl)CC1`, the normalized growth [8] was 0.986, the normalized growth [9] was 1.02 and the normalized growth [1] was 0.946. The normalized growth [10] was 0.974, the normalized growth [11] was 1.01 and the normalized growth [12] was 0.984. The normalized growth [2] was 0.957, the normalized growth [13] was 1.07 and the normalized growth (S. cerevisiae deletion strains, locus YJL187C, strain SWE1, hits give low values) was 1. For the same compound, the normalized growth [14] was 0.996, the normalized growth [3] was 0.989 and the normalized growth [15] was 0.976. The normalized growth [16] was 0.996, the normalized growth [17] was 0.949 and the normalized growth [18] was 0.995. The normalized growth [19] was 1.01, the normalized growth [20] was 1 and the normalized growth [4] was 0.999. It also gave a normalized growth [5] of 1.01, a normalized growth [6] of 0.991 and a normalized growth [21] of 0.975. The normalized growth [22] was 0.978, the normalized growth [23] was 1.02 and the normalized growth (S. cerevisiae deletion strains, locus YOL006C, strain TOP1, hits give low values) was 0.988. For the same compound, the normalized growth [24] was 1.04, the normalized growth [7] was 0.994 and the normalized growth [25] was 0.927. It also gave a normalized growth [26] of 0.991.

— PubChem BioAssay AID1159580 (chemical genetic matrix, 2015)
